The text below walks through data of PubChem BioAssay.

Molecules are shown by their SMILES. The source made the active and inactive calls.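 Rule for the calls, unless noted: active = fluorescence slope higher than the sample average by over 3 SD (cut at about -0.22 in these data, passing the limit was not always enough); inactive = the rest.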

A short description of assay [1]: inhibitors of TNFa-induced NFkB p65 translocation, primary screen, imaging, HUVEC, MLSMR starter and 10KST1 sets (AID 438;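 active = inhibition above 20% together with a positive visual image hit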;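 note: compound added about 3h40 before a 20 min TNFalpha stimulation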;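 for inhibition: signal is the nuclear over cytoplasmic p65 intensity ratio per well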). Particulars: HUVEC TNFa-induced p65 nuclear translocation; cell count: measured here: nuclei count (cytotoxicity indicator), at 2.08 µM; inhibition: at 2 µM, stronger effect = higher value, 0% TNFa-plus-vehicle, 100% no-TNFa wells.
The nature of assay [2]: inhibitors of mutant huntingtin aggregation, primary screen, imaging, exon1htt(103Q)mCFP cells, high-content imaging (AID 483;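 active = visual image review flags a hit and inhibition of aggregation exceeds 20%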;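 note: compound exposure lasted 3 days before fixation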;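 for nuclei count: percent of the per-plate median nuclei count of sample wells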). Particulars: exon1htt(103Q)mCFP cell line, aggregate imaging, at 2 µM; inhibition of aggregation: stronger effect = higher value; nuclei count: measured here: cell count, toxicity.
Assay [3] can be described thus: inhibitors of E-selectin induction by TNFa, primary screen, imaging, HUVEC, immunofluorescence, MLSMR starter and 10KST1 sets (AID 487;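 active = visually confirmed hit in the image check and inhibition above 20%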;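 for inhibition: signal is fraction of cell area covered by stained E-selectin grains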;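 for nuclei count: 100% = median nuclei count of all wells on the same plate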). Particulars: HUVEC TNFalpha-induced E-selectin immunofluorescence imaging, at 2 µM; inhibition: stronger effect = higher value; nuclei count: measured here: cell number, toxicity.
The target in assay [4] is Voltage-gated potassium channel subunit beta-2 (Rattus norvegicus) (UniProt P62483). Nature of the assay: KvBeta enzyme negative modulators, primary screen, biochemical, NADPH fluorescence (AID 622).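 Note: slope of raw intensity against log time taken from 70 to 1610 s.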 Particulars: recombinant KvBeta, 4-cyanobenzaldehyde reduction, at 10 µM, stronger effect = higher value.
Assay [5] has the same target. Nature of the assay: KvBeta positive modulators, primary screen, biochemical, NADPH fluorescence (AID 623;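 active = NADPH fluorescence slope more negative than the mean of all samples by about 3 SD, 99.7% confidence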;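 note: fluorescence intensity change per second fitted from 20 to 320 s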). Particulars: Recombinant KvBeta, NADPH fluorescence decrease slope, 10 min; at 10 µM; stronger effect = lower value.
The target in assay [6] is Alpha-2C adrenergic receptor (Homo sapiens) (UniProt P18825). The assay is described as follows: modulators of alpha2C/GIRK thallium flux, primary screen, cell-based, HEK293 alpha2C/GIRK1/2 (AID 624;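 active = fluorescence slope after compound addition differing from the mean of all screened samples at 99.7% confidence, in either direction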;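 note: slope of fluorescence ratio to pre-addition baseline per second over 15 to 24 s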). Particulars: thallium flux BTC fluorescence, at 10 µM, actives lie on both sides.
The nature of assay [7]: inhibitors of Sendai virus-induced IRF3 signaling, primary screen, TLR/RLR signaling modifier project, cell-based, Sendai virus stimulus, luciferase, 10K MLSCN set (AID 602276;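 active = inhibition at or above 50% at 10 µM; inactive = inhibition below 50%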;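 note: firefly luciferase from ISG56 promoter only with Renilla not read in this screen; 0% = Sendai virus plus DMSO and 100% = medium plus DMSO without virus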). Particulars: HEK293 RL24 IRF3 luciferase reporter, at 10 µM, stronger effect = higher value. In general terms: In a reporter assay the amount or activity of a reporter protein is the signal.
A short description of assay [8]: inhibitors of poly I:C-induced TLR3 signaling, primary screen, cell-based, poly I:C stimulus, luciferase, 10K MLSCN set (AID 602277;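 active = inhibition of the reporter signal at or above 50%; inactive = inhibition below 50%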). To be noted: HEK293-TLR3 RL24 IRF3 luciferase reporter, at 10 µM, stronger effect = higher value.

Chain of Voltage-gated potassium channel subunit beta-2 (Rattus norvegicus) (P62483 whole entry, looked up): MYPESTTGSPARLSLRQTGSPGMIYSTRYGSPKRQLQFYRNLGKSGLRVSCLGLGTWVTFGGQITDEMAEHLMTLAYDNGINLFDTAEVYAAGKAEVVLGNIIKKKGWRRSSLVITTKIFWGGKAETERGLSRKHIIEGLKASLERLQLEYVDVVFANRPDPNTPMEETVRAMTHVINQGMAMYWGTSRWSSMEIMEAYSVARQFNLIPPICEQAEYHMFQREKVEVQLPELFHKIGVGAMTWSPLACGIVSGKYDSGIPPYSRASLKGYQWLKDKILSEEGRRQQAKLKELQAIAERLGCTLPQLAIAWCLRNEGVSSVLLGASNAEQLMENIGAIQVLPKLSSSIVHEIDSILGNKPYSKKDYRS
Chain of Alpha-2C adrenergic receptor (Homo sapiens) (P18825 whole entry, looked up): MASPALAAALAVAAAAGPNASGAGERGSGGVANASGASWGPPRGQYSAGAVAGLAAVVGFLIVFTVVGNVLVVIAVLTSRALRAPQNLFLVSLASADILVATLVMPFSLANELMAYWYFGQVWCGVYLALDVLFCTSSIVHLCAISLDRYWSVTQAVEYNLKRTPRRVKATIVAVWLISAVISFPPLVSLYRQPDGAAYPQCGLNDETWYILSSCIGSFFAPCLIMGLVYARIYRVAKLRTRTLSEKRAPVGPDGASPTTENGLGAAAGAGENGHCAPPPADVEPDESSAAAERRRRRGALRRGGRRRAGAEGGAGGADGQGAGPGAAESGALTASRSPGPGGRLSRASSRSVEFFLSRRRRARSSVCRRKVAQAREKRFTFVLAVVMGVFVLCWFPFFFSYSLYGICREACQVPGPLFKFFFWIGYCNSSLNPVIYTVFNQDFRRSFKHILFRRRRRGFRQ

The inhibition is the change of the read-out against control, counted positive when it falls. Take `CCOC(=O)C1=C(C)NC(C)=C(C(=O)OCC)C1c1cc(N)ccc1OC(F)F`: the cell count in assay [1] amounted to 181. The inhibition is -11% (inactive) in assay [1], -12.2% (inactive) in assay [3], 8.52% (inactive) in assay [7] and 28.4% (inactive) in assay [8]. The inhibition of aggregation in assay [2] is 22.6% (inactive). Moreover, the values for the nuclei count in assay [2] and in assay [3] were 83.8% and 96.5%, respectively. Moreover, in assay [4], the fluorescence slope was -0.445 (inactive). For the same compound, the NADPH fluorescence slope in assay [5] is 4.3e-05 (inactive). For the same compound, the slope in assay [6] was 0.00592 (inactive).

As to `COc1ccc(C(CNC(=O)c2cc(C)oc2C)N2CCOCC2)cc1` (stereo not drawn), in assay [1], the cell count is 711. Also, the inhibition is -0.8% (inactive) in assay [1], -140% (inactive) in assay [3], 11.1% (inactive) in assay [7] and 15.8% (inactive) in assay [8]. Further, in assay [2], the inhibition of aggregation was -5.3% (inactive). In addition, the nuclei count in assay [2] is 103%; in assay [3], 145%. Also, the fluorescence slope in assay [4] is -0.609 (inactive). The NADPH fluorescence slope in assay [5] is -9.2e-06 (inactive). The slope in assay [6] was 0.00615 (inactive).

As for `CCOC(=O)CSc1nnc([C@H](C)NC(=O)OC(C)(C)C)o1`, in assay [1], the cell count turned out to be 552. In addition, the inhibition is 12% (inactive) in assay [1], -35% (inactive) in assay [3], 3.34% (inactive) in assay [7] and 14.1% (inactive) in assay [8]. The inhibition of aggregation in assay [2] was -32.6% (inactive). Also, the nuclei count in assay [2] came out at 83.6%; in assay [3], 118%. Besides, the fluorescence slope in assay [4] was -0.471 (inactive). Further, the NADPH fluorescence slope in assay [5] was -3.4e-05 (inactive). The slope in assay [6] is 0.00421 (inactive).

With `CSc1ccccc1N=CC1=C(O)CC(C)(C)CC1=O`, the cell count in assay [1] amounted to 483. The inhibition in assay [1] was 7.1% (inactive); in assay [3], -4.9% (inactive); in assay [7] it was 5.59% (inactive); in assay [8], 17.7% (inactive). The inhibition of aggregation in assay [2] is 2.4% (inactive). Moreover, the nuclei count in assay [2] turned out to be 104%; in assay [3], 119%. Also, in assay [4], the fluorescence slope is -0.461 (inactive). Also, in assay [5], the NADPH fluorescence slope is -0.000148 (inactive). Further, the slope in assay [6] was 0.00576 (inactive).

As for `COc1ccc(OCc2nc(C#N)c(N3CCN(c4ccc(OC)cc4)CC3)o2)cc1`, the cell count in assay [1] turned out to be 479. The inhibition in assay [1] is 2.9% (inactive); in assay [3], 15.1% (inactive); in assay [7] it was -5.28% (inactive); in assay [8], 3.87% (inactive). The inhibition of aggregation in assay [2] was -2.2% (inactive). Further, the nuclei count worked out at 73.6% in assay [2] and 89.2% in assay [3]. In assay [4], the fluorescence slope was -0.421 (inactive). Moreover, the NADPH fluorescence slope in assay [5] is 2.3e-05 (inactive). For the same compound, the slope in assay [6] was 0.0041 (inactive).

As to `CCOCCCNC(=O)Cn1cc2c(n1)CCCCC2`, in assay [1], the cell count is 486. The inhibition in assay [1] is -2.3% (inactive); in assay [3], -25.4% (inactive); in assay [7], 3.75% (inactive); in assay [8], 19.9% (inactive). Also, the inhibition of aggregation in assay [2] is 19.4% (inactive). For the same compound, the nuclei count was 88.9% in assay [2] and 109% in assay [3]. In addition, the fluorescence slope in assay [4] is -0.605 (inactive). In addition, the NADPH fluorescence slope in assay [5] was -1.2e-05 (inactive). Moreover, in assay [6], the slope was 0.00693 (inactive).

On to `Cc1noc(/C=C/N(C)C)c1S(=O)(=O)N1CCCC(C(=O)N2CCc3ccccc32)C1` (stereo not drawn), for which, in assay [1], the cell count was 620. Also, the inhibition in assay [1] was -4% (inactive); in assay [3], -16.5% (inactive); in assay [7], 11.8% (inactive); in assay [8], 45.3% (inactive). For the same compound, the inhibition of aggregation in assay [2] was -4.7% (inactive). Further, the nuclei count was determined as 86.6% in assay [2] and 95.3% in assay [3]. Further, the fluorescence slope in assay [4] was -0.537 (inactive). The NADPH fluorescence slope in assay [5] is -5.3e-05 (inactive). For the same compound, the slope in assay [6] was 0.00689 (inactive).

As to `CCOc1ccc(-c2cc(CCCC(=O)N3CCN(c4ccc(OC)cc4)CC3)no2)cc1`, the cell count in assay [1] was 513. Moreover, the inhibition in assay [1] is 0.7% (inactive); in assay [3], -0.1% (inactive); in assay [7], 11% (inactive); in assay [8], 24.1% (inactive). The inhibition of aggregation in assay [2] is 23.7% (inactive). The nuclei count came out at 61% in assay [2] and 86% in assay [3]. The fluorescence slope in assay [4] is -0.614 (inactive). Moreover, the NADPH fluorescence slope in assay [5] is 2.2e-05 (inactive). In addition, the slope in assay [6] is 0.00539 (inactive).

On to `N#Cc1nc(COc2ccccc2)oc1NCCCn1ccnc1`, for which the cell count in assay [1] came to 371. Moreover, the inhibition in assay [1] is 5.2% (inactive); in assay [3] it was 6.7% (inactive); in assay [7], -11.6% (inactive); in assay [8] it was -1.22% (inactive). The inhibition of aggregation in assay [2] was 0.8% (inactive). The figures for the nuclei count in assay [2] and in assay [3] were 95.5% and 90.9%, respectively. The fluorescence slope in assay [4] is -0.629 (inactive). Besides, in assay [5], the NADPH fluorescence slope is -1.3e-05 (inactive). Further, in assay [6], the slope is 0.00641 (inactive).

In the case of `COc1ccc(S(=O)(=O)N2CCOCC2)cc1C(=O)Nc1cc(C)on1`, the cell count in assay [1] worked out at 225. In addition, the inhibition in assay [1] was 1.1% (inactive); in assay [3], 38.6% (inactive); in assay [7] it was -8.66% (inactive); in assay [8], 12.5% (inactive). In addition, the inhibition of aggregation in assay [2] was -3.3% (inactive). Also, the figures for the nuclei count in assay [2] and in assay [3] were 96.6% and 76.9%, respectively. The fluorescence slope in assay [4] is -0.436 (inactive). Also, in assay [5], the NADPH fluorescence slope was -3.9e-05 (inactive). Also, in assay [6], the slope is 0.00355 (inactive).

As to `Cc1ccc2cccc(SCC(=O)N3CCOCC3)c2n1`, the cell count in assay [1] worked out at 286. Also, the inhibition in assay [1] was -6.7% (inactive); in assay [3] it was -45.8% (inactive); in assay [7], 6.65% (inactive); in assay [8] it was 31.6% (inactive). Also, the inhibition of aggregation in assay [2] was 28% (inactive). Also, the nuclei count in assay [2] worked out at 72.7%; in assay [3], 105%. Also, the fluorescence slope in assay [4] was -0.327 (inactive). The NADPH fluorescence slope in assay [5] was 7.7e-06 (inactive). For the same compound, in assay [6], the slope is 0.00384 (inactive).

On to `CCCCn1c(CN2CCN(c3ccccc3)CC2)nc2c1c(=O)n(C)c(=O)n2C`, for which, in assay [1], the cell count is 702. Further, the inhibition in assay [1] was -11.5% (inactive); in assay [3] it was -17.7% (inactive); in assay [7], 1.46% (inactive); in assay [8], -8.66% (inactive). The inhibition of aggregation in assay [2] is -3.7% (inactive). The nuclei count was 90.6% in assay [2] and 117% in assay [3]. Besides, the fluorescence slope in assay [4] was -0.542 (inactive). In assay [5], the NADPH fluorescence slope was -4.7e-05 (inactive). Further, the slope in assay [6] was 0.00817 (inactive).

`Cc1sc2nc(CN3CCN(S(=O)(=O)c4cccc5nonc45)CC3)[nH]c(=O)c2c1C`: in assay [1], the cell count was 661. The inhibition was -16.4% (inactive) in assay [1], -55.1% (inactive) in assay [3], 3.59% (inactive) in assay [7] and 1.1% (inactive) in assay [8]. Besides, in assay [2], the inhibition of aggregation was 11.8% (inactive). Also, the nuclei count in assay [2] worked out at 60.7%; in assay [3] it was 116%. Further, in assay [4], the fluorescence slope was -0.411 (inactive). The NADPH fluorescence slope in assay [5] was -5.6e-05 (inactive). For the same compound, the slope in assay [6] was 0.00421 (inactive).
